The values that follow come from PubChem BioAssay.

The experiment can be described thus: small-molecule microarray binders of probe aCHRDL2, primary screen, biochemical, biotinylated probe, 635/667 nm fluorescence (AID 1100). Particulars: higher = more signal.
The compound `C=C1C(=O)C=C2CN(C(=O)c3ccccc3)[C@@](Cc3ccc(OC)cc3)(C(=O)OC)[C@@H]12` came in with a composite z-score of 1.18.
Next, `COC(=O)[C@@]1(Cc2ccc(F)cc2)[C@H]2c3cc(C(=O)N(C)C)n(C)c3C[C@H]2CN1C(=O)c1ccccc1`: 0.885.
With `COCCCNC(=O)[C@@]1(CCS(=O)(=O)c2ccccc2)COC(c2ccc(OCCCO)cc2)=N1` the figure was 1.47.
Next, `CO[C@H]1O[C@H](CO)[C@@H](OC(=O)Nc2ccc3c(c2)OCO3)[C@H](OC(=O)Nc2ccccc2-c2ccccc2)[C@H]1OC(=O)Nc1ccccc1-c1ccccc1`: 0.591.
The compound `NC(=O)N1C(=O)C2C(C1=O)C1C=C(CCCO)C2C(C2CC2)N1Cc1sc2ccccc2c1Cl` (stereo unspecified) came in with a composite z-score of 0.256.
Next, `C=CC[C@@]1(C(=O)OC)N=C(c2ccc(OCCCO)cc2)O[C@@H]1c1ccccc1N=[N+]=[N-]`: 1; `C=CCC(OC(C)=O)[C@@H]1[C@@H](N(Cc2ccc(-c3ccccc3)cc2)C(=O)c2cccc3ccccc23)c2cc(OCCCO)ccc2N1C(=O)Cc1ccc(OC)cc1` (stereo partly specified): 0.516; `CCOc1cc(C(O)C2C=CC3C(=O)N(c4ccccc4)C(=O)C3N2Nc2ccccc2F)ccc1O` (stereo unspecified): 0.762.
Next, `C=CCC(OC(C)=O)[C@@H]1[C@@H](N(Cc2cc3ccccc3o2)C(=O)c2cccc3ccccc23)c2cc(OCCCO)ccc2N1C(=O)c1ccc2ccccc2n1` (stereo partly specified): 0.317; `COc1ccc(C(O)C2C=CC3C(=O)N(C)C(=O)C3N2N(c2ccccc2)c2ccccc2)cc1` (stereo unspecified): 0.93; `O=C1O[C@@H](c2ccccc2)[C@@H](c2ccccc2)N2[C@@H](c3ccc(OCCO)cc3)[C@]3(C(=O)Nc4ccc(C#CC5(O)CCCCCC5)cc43)[C@@H](C(=O)Nc3nc4ccccc4s3)[C@H]12`: 0.662.
With `COCCOC(=O)N1C(=O)[C@@]2(c3cc(C#CCCO)ccc31)[C@H](C(N)=O)[C@H]1C(=O)O[C@H](c3ccccc3)[C@H](c3ccccc3)N1[C@@H]2c1ccccc1OCCO`, the composite z-score was determined as 0.694.
Next, `CC1CC/C=C\[C@H]2OC34C=CCN(C(C)(C)C)C(=O)[C@H]3N(CCCO)C(=O)[C@@H]4C2C(=O)O1` (stereo partly specified): 0.4; `COc1ccc([Si](C)(C)[C@H]2[C@H](CC(=O)N3Cc4ccccc4C[C@H]3CO)O[C@@]3(C(=O)N(C)c4ccccc43)[C@@H]2C)cc1`: -0.431.
With `Cc1ccc(S[C@]2(C(=O)NCCCN(C)C)CC(=O)N(C3Cc4ccccc4C3)[C@@H]2c2ccc(CO)cc2I)cc1` the figure was 0.932.
With `O=C1O[C@H](c2ccccc2)[C@H](c2ccccc2)N2[C@H]1[C@@H](C(=O)N1CCN(c3ncccn3)CC1)[C@]1(C(=O)Nc3ccc(C#CCCO)cc31)[C@H]2c1ccc(O)cc1` the figure was 0.422.
For `[N-]=[N+]=Nc1ccccc1C[C@]1(C(=O)N2CCOCC2)N=C(c2ccc(OCCCO)cc2)O[C@H]1c1ccccc1N=[N+]=[N-]`, the composite z-score amounted to 0.915.
Compound `COc1ccc(C(=O)Nc2ccc(CN3C(=O)[C@@]4(O[C@@H](CCn5cc(CCO)nn5)[C@H]([Si](C)(C)c5ccc(OC)cc5)[C@H]4C)c4ccccc43)cc2)cc1` displayed a composite z-score of 0.559.
`NC(=O)NCC#Cc1ccc2c(c1)[C@]1(C(=O)N2)[C@H](c2ccc(OCCO)cc2)N2[C@H](c3ccccc3)[C@H](c3ccccc3)OC(=O)[C@H]2[C@@H]1C(=O)NC[C@H](O)c1ccccc1` had a composite z-score of 0.909.
Next, `O=C1[C@H]2C=C(I)[C@H](C[C@@H]2c2ccccc2)[C@@]12CO2`: -0.197.
Next, `CC(C)NC(=O)[C@@H]1c2ccccc2C(=O)N(Cc2ccc(OC(F)(F)F)cc2)[C@H]1c1ccc(CO)cc1`: 0.696; `COc1ccc([Si](C)(C)[C@H]2[C@H](CC(=O)N3Cc4ccccc4C[C@H]3CO)O[C@@]3(C(=O)N(c4ccccc4)c4ccccc43)[C@@H]2C)cc1`: -0.339.
With `CC(C)(C)N1CC=CC23O[C@@H]4/C=C\CCCOC(=O)C4[C@H]2C(=O)N(CCCO)[C@@H]3C1=O` (stereo partly specified) the figure was -0.006; with `O=C1C2C=CC(C(O)c3ccc([N+](=O)[O-])cc3)N(Nc3ccccc3F)C2C(=O)N1c1ccccc1` (stereo unspecified), 0.941; with `COc1ccccc1CN1C(=O)c2ccccc2[C@](Cc2ccccc2I)(C(=O)NCC(C)C)[C@@H]1c1ccc(CO)cc1`, 1.01.
In turn, `C=C(CCCC)/C(=C/C[C@H](OC(=O)c1ccncc1)c1ccc(OCCO)cc1)c1cnc2ccccc2c1` gave a composite z-score of 0.164.
In turn, `CCCC[C@H]1C[C@@H]1[C@@H]1N(C(C)=O)[C@H](c2cccc(OC)c2)CC12CC2` had a composite z-score of 0.878.
`O=C1O[C@H](Cc2ccccc2)[C@@H]2[C@H]3C=CCCC=C3CN2[C@H]1Cc1ccc(O)cc1` displayed a composite z-score of -0.0179.
As to `COCCOC(=O)N1C(=O)[C@@]2(c3cc(C#CCC(C(=O)OC)C(=O)OC)ccc31)[C@H](C(=O)Nc1nc3ccccc3s1)[C@H]1C(=O)O[C@H](c3ccccc3)[C@H](c3ccccc3)N1[C@@H]2c1ccc(OCCO)cc1`, the composite z-score is 0.164.
Consider `CCCCCCc1nc(Cc2cc(OC)c(OC)c(OC)c2)cc2c1[Si](C(C)C)(C(C)C)O[C@H]2c1ccccc1`, for which the composite z-score was -0.511.
With `COC(=O)c1cccc([C@H]2OC(=CC(=O)OC(C)C)C[C@@H](c3cccc(C(=O)OC)c3)O2)c1` the figure was 0.284; with `C=CC[C@]1(C(=O)NCC(O)CO)COC(c2ccc(OCCCO)cc2)=N1` (stereo partly specified), 1.05; with `COC(=O)[C@@]1(Cc2ccccc2)[C@H]2c3cc(C(=O)N(C)C)n(Cc4ccc(C(F)(F)F)nc4)c3C[C@H]2CN1C(=O)c1ccccc1`, 1.24.
Next, `CCCNC(=O)[C@@]1(c2ccc([N+](=O)[O-])cc2)CC(=O)N(C(C)C)[C@@H]1c1ccc(CO)cc1`: 0.985; `C[C@@H]1NC(=O)C([C@@H](C)OCc2ccccc2)NC(=O)[C@@]23C(=O)N[C@@H](Cc4ccccc4)C2[C@H](C)[C@@]2(C)O[C@H]2C3/C=C/C/C=C\CNC1=O` (stereo partly specified): -0.751; `CCOC(=O)C1=C[C@@H](C(C)(C)C)N(S(=O)(=O)c2ccc(C)cc2)[C@H]1c1ccc(C#N)cc1`: 0.113.
